Results on 105 molecules are retold here after ChEMBL document CHEMBL4513216, “Probing the Open Global Health Chemical Diversity Library for Multistage-Active Starting Points for Next-Generation Antimalarials” (ACS Infect Dis, 2020).

About 8,600 (12%) of roughly 69,000 compounds showed an effect of 50% or more. The list comes from a sample in which strong results are over-represented; it also holds similar structures and randomly drawn compounds.

This assay has as its system Plasmodium berghei. Nature of the assay: Screen against P. berghei liver stage (PbLuc), transformed with Luciferase, at 10uM. The assay is classed as functional, HepG2. The following applies: tested at 10 uM.
`Cc1ccccc1C1(C(=O)N2CCCC(n3cncn3)C2)CC1` (stereo not given): the INHIBITION is 27.8%. The figure for `c1csc(CN2CCOCC3(CCN(C4CCOCC4)C3)C2)c1` (stereo not given) is 11.6%. Then `COc1ccc(Cn2nnnc2SCC2CCCN(C)C2)cc1` (stereo not given), with 40.5%; and `COc1ncccc1CN1C[C@@H]2C[C@@H](C(=O)NCC3CC3)N(C)[C@@H]2C1`, with 27.2%; and `CN(C)c1ncccc1N(C)C(=O)Cn1cc(-c2ccccc2)nn1`, with -0.85%.

For `CC(C)N1[C@H](CN2CCCC2)C[C@@H]2CN(Cc3ccoc3)CC[C@@H]21`, the INHIBITION was -75.9%.

With `Cc1nnsc1C(=O)N1CCC(c2nc3ccccc3[nH]2)CC1`, the INHIBITION is 65.4%. Then `Cc1ccc(N2CCC3(CCN(Cc4nccs4)CC3)CC2)nn1`, with 26.5%; and `CCCc1noc(CCC(=O)N2CCCC2c2cccc(OC)c2)n1` (stereo not given), with -34%; and `CCCS(=O)(=O)NCCn1ccc(-c2cccs2)n1`, with 34.6%. Then `Cc1ccc(CCNC(=O)Cn2nc(C)n(Cc3ccccc3)c2=O)o1`, with 13.6%. Then `COc1ccc(F)c(CN2CCCC(c3cc(O)nc(C)n3)C2)c1` (stereo not given), with 25.8%; and `CCOc1ccccc1N1CCN(C(=O)c2cc[nH]n2)CC1`, with 44.1%.

As to `Fc1cc(Cl)cnc1N1CCCC(c2nccn2Cc2ccncc2)C1` (stereo not given), the INHIBITION was 31.4%. Then `COc1ncc(C2(O)CCN(Cc3ccccc3O)CC2)c(OC)n1`, with 65.5%; and `COc1ccc(CC(=O)N2CC[C@@H]3[C@H](CC2)N(C)CCS3(=O)=O)cc1`, with 18.5%. On to `O=C(Nc1nc(-c2ccccc2)ns1)N1CCC(CO)CC1`, for which the INHIBITION is reported as -95.1%. For the molecule `Cc1nc(C)c(C)c(N2C[C@@H](CN3CCCN(C)CC3)[C@@H](CO)C2)n1`, the INHIBITION is listed as 15.5%. Then `N#Cc1csc(CN(CC(=O)N2CCCC2)CC2CCCO2)c1` (stereo not given), with 70.9%. The figure for `Cc1ccc(C(=O)NCCNc2ncccc2C#N)c(=O)[nH]1` is -58.7%.

With `Cc1noc2ncnc(N(C)Cc3ccco3)c12`, the INHIBITION came to 10.1%. For the molecule `O=C(NCCCn1cccn1)N1CCCC1c1cccs1` (stereo not given), the INHIBITION was 25.2%. For `CC(C)c1nnc2n1CCN(Cc1csc(CC(=O)N(C)C)n1)C2`, the INHIBITION came to 52%. Then `COc1ccccc1C1CNC(=O)c2nc(-c3cnn(C)c3)[nH]c2C1` (stereo not given), with -36.5%; and `O=C(N[C@@H]1CCC[C@@H](N2CCOCC2)[C@@H]1O)c1cnn2cccnc12`, with -32.2%; and `Cc1ccccc1C(CC(=O)N1CCc2sccc2C1)NC(N)=O` (stereo not given), with 3.3%. Then `Cn1nnnc1SC1CCCN(c2ccccc2Cl)C1=O` (stereo not given), with -40%; and `Cc1ccc(C(=O)N2CCOC(c3nc(-c4ncccn4)no3)C2)cc1` (stereo not given), with 11.1%. The figure for `CC(C)(C)C(=O)NCC(=O)NCCc1nc(C(F)(F)F)cs1` is 15%.

Consider `CC(C)c1cccc(NC(=O)Cn2c(=O)n(C)c(=O)c3sccc32)c1`, for which the INHIBITION came to 74.7%. The figure for `CC1CCC(NC(=O)c2nn(C)cc2I)CC1` (stereo not given) is -32.5%; for `CC(=O)c1ccc(-n2c(C)cn(CCS(C)(=O)=O)c2=O)cc1` it is 55.6%.

`CCc1nnsc1C(=O)NCc1nnc2n1CCC2`: the INHIBITION was 60%.

In the case of `O=C(c1cccc(F)c1)N1CCC2(CC1)CC(N1CCOCC1)C2`, the INHIBITION is 1.34%. The figure for `CC(C)CSCCCNC(=O)C1CCC1` is 52.3%.

With `Cc1ccccc1N1CCN(C2CCCN(C(=O)CCC(C)C)C2)CC1` (stereo not given), the INHIBITION is recorded as 46.6%.

Turning to `O=C(c1cnc(-c2ccco2)s1)N1CCOc2ncccc21`, the INHIBITION is given as -40.6%.

As for `CC1=Nc2c(c(=O)[nH]n2C(C)C)C(c2ccc3c(c2)OCCO3)S1` (stereo not given), the INHIBITION worked out at -14.1%. In the case of `Cc1ccc(C(=O)N(C)Cc2nccn2CC(F)(F)F)cn1`, the INHIBITION was -16.8%. Then `COc1cc(OC)cc(C2NC(=O)CN2Cc2ccc(Br)cc2)c1` (stereo not given), with 45.6%.

`CCS(=O)(=O)N1Cc2ncn(CC3CC3)c2C(COC)C1` (stereo not given): the INHIBITION was 11.5%. The figure for `Cc1sc(NC(=O)CN(C)CCOc2cccc(F)c2)c(C)c1C` is 9.14%; for `NC(=O)NC(=O)CNC1(c2ccc(Cl)cc2)CCC1` it is -24.2%. Turning to `CNc1ccc(CC2CCCN(C(=O)c3cccc(C)n3)C2)nn1` (stereo not given), the INHIBITION was 45.6%. Then `O=C(Nc1ccccc1C(=O)NCCCN1CCOCC1)c1ccco1`, with 51%.

As for `COC(=O)C(CNC(=O)Nc1nncs1)Cc1ccc(F)cc1` (stereo not given), the INHIBITION is given as 37.6%. The figure for `CN1CCN(Cc2cn3c(n2)CN(C(=O)c2ccco2)CC3)CC1` is 17.4%; for `Cc1ccc(CS(=O)(=O)NCc2ccco2)cc1` it is 52.1%.

As to `O=C(c1cnccn1)N1CCC(F)(F)C2(CCN(c3ccccn3)C2)C1` (stereo not given), the INHIBITION amounted to 12.1%. Then `COCCN1C(=O)[C@@H]2CC[C@H]1CN(Cc1nnc(C3CC3)o1)C2`, with 16.2%. Turning to `c1cnc(N2C[C@H]3CC[C@@H](C2)N(Cc2ccsc2)C3)nc1`, the INHIBITION was 15.7%.

`COCCN1CCCC2(CCN(Cc3noc(C4CCCC4)n3)C2)C1=O` (stereo not given): the INHIBITION was 9.56%. The figure for `Clc1ccc(CN2CCC3(CC2)CC(c2cccnc2)=NO3)cc1` is 46.6%. Then `Cc1ccc(CN2CC[C@@H]3[C@H]2CCC(=O)N3Cc2ccncc2)s1`, with 68.4%; and `O=C(N1CCC(Oc2ccncc2)C1)C1(c2cccc(F)c2)CC1` (stereo not given), with 25.1%. Then `COCc1csc(NC(=O)N2CCC(Cc3cnn(C)c3)C2)n1` (stereo not given), with -27.8%; and `COCC1CC2(CCN(Cc3cccc(C#N)c3)CC2)CN1C(C)C` (stereo not given), with -11.2%. Turning to `Cc1ccc(C(N)c2cccc(S(C)(=O)=O)c2)cc1` (stereo not given), the INHIBITION stood at 38.7%. In the case of `COCCc1noc(C2CCCN(c3ncnc4c3CCC4)C2)n1` (stereo not given), the INHIBITION stood at 78.8%. The figure for `COC[C@@H]1CC[C@H]2[C@H](CCN2C(=O)c2ccncc2F)O1` is 29%; for `Cc1ccc(-c2ncc(C(=O)NCCNC(=O)C(C)C)s2)c(C)c1` it is -10.9%. Then `c1cc2occc2c(N2CCCC(c3nncn3C3CC3)C2)n1` (stereo not given), with 57.5%. The figure for `COCCN1CCC2(CC1)CC(c1cccnc1)CO2` (stereo not given) is 16.4%; for `CCN1C(=O)CCC12CCCN(CCc1ccccc1)C2` (stereo not given) it is 0.112%; for `Cc1nn(C)cc1C(=O)Nc1cccc(CN2CCC(CO)CC2)c1` it is 44.2%.

With `CC(=O)N1CCCN(C(=O)NCc2ccccn2)CC1`, the INHIBITION was 53.3%.

`CC/N=c1\nc(NCC)nc2n1C(O)(Nc1cc(Cl)ccc1Cl)CS2` (stereo not given): the INHIBITION is recorded as 56%. Then `O=C(CCCn1ccnc1)NC1CCCN(c2ccccc2Cl)C1` (stereo not given), with 88%; and `CCN1CCN(C(=O)c2ccc3c(c2)CCCN3)[C@H]2CS(=O)(=O)C[C@H]21`, with 33.2%; and `CCCn1nc2c(cc1=O)CN(CCCS(N)(=O)=O)CC2`, with 47.6%. Then `CCCNC(=O)Cn1cc(OC)c(=O)cc1CSc1nc(C)cc(C)n1`, with -3.83%; and `Nc1nc(SCc2ccc3c(c2)OCO3)ns1`, with -14.2%; and `Nc1nc2c(c(NC(Cn3cccn3)c3ccccc3)n1)CCNCC2` (stereo not given), with 75.5%. The figure for `Cn1cccc1CN(C(=O)Cc1cccs1)C1CC1` is 6.54%. On to `OC(COCc1ccco1)CN1CCc2c(ncn2C2CC2)C1` (stereo not given), for which the INHIBITION is listed as -58.7%. The figure for `c1ccc(CN2C[C@@H]3COC[C@]3(COCc3ccncc3)C2)nc1` is 48.6%; for `CN(C)C(=O)CN1CCC2(CCN(CC3CC3)CC2)C1=O` it is 28.4%; for `c1ccc(Cn2cccn2)c(CN2CCC3(CCCNC3)C2)c1` (stereo not given) it is 4.87%. Then `N#Cc1ccc(C2CC(=O)Nc3c(C(=O)O)nsc32)cc1` (stereo not given), with -38.7%; and `CNC(=O)CN1CCOCC2(CN(CCC(F)(F)F)CCO2)C1` (stereo not given), with 43.9%; and `COCCOCC(C)NC(=O)COc1nn(C)c2nc(C)cc(C)c12` (stereo not given), with 9.63%. Take `Nc1no[n+]([O-])c1C(=O)NCc1ccco1`: the INHIBITION is reported as 5.7%. On to `CC(=O)NCCCC(=O)N1CCc2[nH]c(-c3ccccc3)nc2C1`, for which the INHIBITION is 35.8%.

As for `Cc1ccc(C(=O)NS(=O)(=O)c2ccccc2Br)c(=O)[nH]1`, the INHIBITION was 44.1%. As to `COc1cccc(CC(=O)NC2CCCc3cn[nH]c32)c1` (stereo not given), the INHIBITION is reported as 33.4%. Consider `CC(C)(C)n1cc(C(=O)N2CCN(Cc3ccco3)CC2)cn1`, for which the INHIBITION is 6.15%.

On to `O=C(c1cnccn1)N1CCCC2(CCN(Cc3ccsc3)C2)C1` (stereo not given), for which the INHIBITION is -15.2%. Turning to `Cc1cc(N2CCCN(C(=O)Cc3cccnc3)CC2)ccn1`, the INHIBITION is reported as 58.6%.

`CC(C)n1c2ccccc2c2c1cc(C(=O)NCCO)n2C(=O)N(C)C`: the INHIBITION is 55.7%. Then `Cc1cc(C(=O)Nc2ccc3c(c2)N(C)CCN(C)C3)on1`, with 44.2%. As to `CC(=O)NCCC1CCCCN1C(=O)c1cccc(CCC(C)(C)O)c1` (stereo not given), the INHIBITION was 19.7%. The figure for `CC(C)n1cnnc1CNC(=O)c1cnc2ccccc2n1` is -4.73%; for `CCS(=O)(=O)N1CCC2(CCCN(Cc3cc(OC)ccc3F)C2)C1` (stereo not given) it is -14%; for `Cc1noc2nc(C3CCN(Cc4ccccn4)CC3)cc(C(F)F)c12` it is 47.1%. Consider `O=C(NC1CCC(O)CC1)c1ccc2nc(-c3ccc(F)cc3)cn2c1` (stereo not given), for which the INHIBITION worked out at 35.5%.

With `CCNC(=O)N(CCCO)C1CCCc2ccccc21` (stereo not given), the INHIBITION is given as 45.7%. As to `O=C(NCc1cn2c(n1)CN(Cc1ccncc1)CC2)C1CCC1`, the INHIBITION was 43.9%. On to `CC(C)c1cc(CN(C)C(=O)C(C)N2CCc3ccccc3C2)no1` (stereo not given), for which the INHIBITION is 63.1%. Consider `COc1ccc(C2CC(=O)Nc3c2cnn3C2CCCC2)cc1` (stereo not given), for which the INHIBITION was -9.67%.

For the molecule `CCOCC(=O)N1CCC2(CC1)CC(c1ccccc1)CO2` (stereo not given), the INHIBITION is recorded as 38.5%.

With `Cc1nn(C)c(C)c1OCC(=O)NCc1cccc(CO)c1`, the INHIBITION is -8.92%. Then `Cc1ccc2c(c1)C(NC(=O)N(C)C)CC21CCN(C)CC1` (stereo not given), with -24.1%. Then `O=S(=O)(NCCn1cc(C2CCCNC2)nn1)c1ccc(Cl)cc1` (stereo not given), with 35.4%; and `CCC1c2ccccc2CCN1CCNS(C)(=O)=O` (stereo not given), with 18%. Consider `COc1nn(C)c2c1CCCN(C(=O)c1c[nH]cn1)C2`, for which the INHIBITION came out at 14%.
